Measurements published in PubChem BioAssay AID1347131 (National Center for Advancing Translational Sciences (NCATS), 2019).
Hit rate of the full screen: of about 410,000 compounds, about 2,000 (0.49%) were called active. About 8% were inconclusive and are not listed. The call rests on the fitted dose curve; tested in HEK293 reporter line. The full list was thinned out, with actives kept by preference.

Assay: qHTS Assay for Foot and Mouth Disease Virus Antivirals: Primary Screen against the MLPCN compound library; further: nearly all actives have a fitted effect of over 55% in size
Conditions: FMDV antiviral cell-based qHTS; series mostly up to 57.9 µM; activity, negative = inhibition: at the top concentration
Potency means the concentration at half of the fitted maximal effect.

| SMILES | activity, negative = inhibition | Potency |
| --- | --- | --- |
| COc1ccc(-c2csc(N3C(=O)CNC3=S)n2)cc1 | – | 10 µM (active) |
| CCOC(=O)c1cc(C)n(CC2CCC(C(=O)Nc3ccc(C(=O)OC)cc3)CC2)c1C (configuration not stated) | -31.3% (inactive) | – |
| OCCCCCNc1ncnc2ccccc12 | -38.3% (inactive) | – |
| O=C(c1ccco1)N1N=C(c2cccs2)CC1c1ccccc1O (configuration not stated) | -38.8% (inactive) | – |
| CN(C)c1ccc(N=Nc2ccc3ncccc3c2)cc1 | – | 20 µM (active) |
| COc1ccc(OC)c(S(=O)(=O)Nc2ccc(F)cc2)c1 | 125% (inactive) | – |
| COc1ccc(NC(=O)c2cc3ccccc3o/c2=N\NS(=O)(=O)c2ccc(C)cc2)cc1 | 64% (inactive) | – |
| Cc1ccc2c(c1)N(C(=O)Nc1cccc3c1CCCC3)CCO2 | -30.4% (inactive) | – |
| Cn1c(=O)n(C)c2cc(C(=O)Nc3ccc4c(c3)OCO4)ccc21 | 107% (inactive) | – |
| CCc1ccc2oc(-c3cc(N=Cc4cccc(OC)c4O)ccc3O)nc2c1 | – | 20 µM (active) |
| CCN1C(=O)CC(C(C)C)N(C2CCCC2)c2nc(Nc3ccc(C(=O)NC4CCN(C)CC4)cc3OC)ncc21 (configuration not stated) | -34.5% (inactive) | – |
| CC1CCCCN1C(=O)CSc1c2c(nc3cc(Cl)ccc13)CCCC2 (configuration not stated) | -37.7% (inactive) | – |
| CC(C)Oc1ccc(C(=O)NCC(=O)N2CCN(S(=O)(=O)/C=C/c3ccccc3)CC2)cc1 | -35.9% (inactive) | – |
| COc1ccc2c(Cl)c(C(=O)OCC(=O)c3ccc4c(c3)NC(=O)CO4)sc2c1Cl | -31% (inactive) | – |
| CN(C)c1ccc(/C=C/c2ccc3ccccc3n2)cc1 | -100% (inactive) | – |
| O=C(Nc1ccc(NC(=O)c2cc3ccccc3o2)cc1)c1ccc2c(c1)OCCO2 | -26.3% (inactive) | – |
| CCc1noc(C)c1C(=O)Nc1nc(-c2ccc(Cl)cc2Cl)c(C)s1 | -34.7% (inactive) | – |
| FC(F)C(F)(F)Oc1cccc(Nc2nccn3c(-c4ccc5ccccc5c4)cnc23)c1 | -35.9% (inactive) | – |
| CC(C)(C)OC(=O)N1CCC(c2c(C(=O)N3CCN(Cc4ccccc4)CC3)cnn2-c2ccc(Cl)cc2)CC1 | -34% (inactive) | – |
| Cc1nc(NC(=O)/C=C/c2ccc(C(C)(C)C)cc2)sc1C(=O)N(C)C | -38.4% (inactive) | – |
| O=C1/C(=C/c2ccc(O)c([N+](=O)[O-])c2)SC(=S)N1Cc1ccccc1 | -35% (inactive) | – |
| COc1ccc(CN(C(=O)c2oc3cc(C)ccc3c2C)C2CCS(=O)(=O)C2)cc1OC (configuration not stated) | -30.8% (inactive) | – |
| CCOc1ccc(C=NNC(=O)c2cccc3ccccc23)cc1OCC | -38.1% (inactive) | – |
| COc1ccc(-c2noc(CN(C(=O)c3cccs3)C(C)C)n2)cc1 | -31% (inactive) | – |
| CC(C)(C)c1ccc(C(=O)O/N=C(\N)c2ccccn2)cc1 | -86.1% (inactive) | – |

| SMILES | activity, negative = inhibition | Potency |
| --- | --- | --- |
| Cn1c(=O)cc(SCC(=O)N2CCN(c3ccccc3)CC2)c2ccccc21 | -29% (inactive) | – |
| COc1ccccc1C(=O)Nc1ccc(-c2cc(C(F)(F)F)nn2-c2ccccc2)cc1 | -36.9% (inactive) | – |
| CN(c1ccccc1)S(=O)(=O)c1ccc(C(=O)NCCc2ccc(F)cc2)cc1 | -32.5% (inactive) | – |
| COCC(=O)N1CCC2(CC1)CCN(c1ccc(-c3ccccc3)cc1)CC2 | -32.7% (inactive) | – |
| O=C(NC1CCC(=O)N(CCOc2ccccc2)CC1)OCc1ccccc1 (configuration not stated) | -29% (inactive) | – |
| N#Cc1c(/N=C/c2cccs2)sc2c1CCCCC2 | – | 25.1 µM (active) |
| CCc1ccc(S(=O)(=O)N/N=C\c2ccc3c(c2)OCO3)cc1 | 108% (inactive) | – |
| COc1ccccc1CC1(C)C(=O)Nc2ccc(OC(F)(F)F)cc21 (configuration not stated) | -32.7% (inactive) | – |
| CC(=O)N1CCc2c(sc3c2c(=O)n(CCc2ccccc2)c(=O)n3Cc2cccc(C)c2)C1 | -40.4% (inactive) | – |
| Cc1ccc(CS(=O)(=O)c2ncc(Cl)c(C(=O)Nc3nc4ccc(F)cc4s3)n2)cc1 | -48.8% (inactive) | – |
| CCOC(=O)c1sc(NC(=O)c2ccc(S(=O)(=O)N3CCCCC3)cc2)nc1-c1ccccc1 | -41.2% (inactive) | – |
| Cc1ccc(/C=C/c2nc3ccccc3c(=O)n2CCc2ccccc2)cc1 | -32.9% (inactive) | – |
| O=C(Nc1nc2ccccc2[nH]1)c1ccc(Cl)cc1 | – | 12.6 µM (active) |
| Cc1nn2c(-c3cccc(NC(=O)CSc4nc5ccccc5o4)c3)nnc2c2ccccc12 | -33% (inactive) | – |
| CC(C)c1ccc(/C=N/Nc2ccc(C(=O)O)cc2)cc1 | -98.8% (inactive) | – |
| CC(Sc1nc(C(F)(F)F)nc2ccccc12)C(=O)NC1CCCC1 (configuration not stated) | -27.5% (inactive) | – |
| COc1ccccc1NC(=O)c1c(N=Cc2cccc([N+](=O)[O-])c2)cnn1C | -31.2% (inactive) | – |
| COc1ccc(CC(=O)Nc2nc(-c3ccc(OC)c(OC)c3)cs2)cc1OC | -36.1% (inactive) | – |
| C=CCn1c(=O)c(C(=O)Nc2ncccc2C)c(O)c2ccccc21 | -9.9% (inactive) | – |
| CCSc1ncc(Cl)c(C(=O)N(Cc2ccccc2Cl)C2CCS(=O)(=O)C2)n1 (configuration not stated) | -33.9% (inactive) | – |
| O=C(/C=C/c1cc([N+](=O)[O-])ccc1OC(F)F)Nc1cccc([N+](=O)[O-])c1 | -28.7% (inactive) | – |
| COc1cc2c(cc1NC(=O)c1cc(-c3ccncc3)nc3ccccc13)oc1ccccc12 | -31.8% (inactive) | – |
| COc1ccc(-c2noc(CCCC(=O)NC3CCCC3)n2)cc1 | -30.2% (inactive) | – |
| CSc1ccccc1NC(=O)CSCc1ccc(Br)cc1 | -36.5% (inactive) | – |
| Cc1nn(C(C)C)c(C)c1CN1CCCC(C(=O)c2cccc(OC(C)C)c2)C1 (configuration not stated) | -35.4% (inactive) | – |

| SMILES | activity, negative = inhibition | Potency |
| --- | --- | --- |
| Cc1ccc(-c2cc(-c3ccccc3)cc(-c3ccccc3)[n+]2-c2ccccc2C(=O)O)cc1 | -33.8% (inactive) | – |
| COc1cccc(/C=N/Nc2ncnc(N)c2[N+](=O)[O-])c1OC | – | 7.94 µM (active) |
| O=C(NC(=S)Nc1ccc2c(c1)OCO2)c1ccc(Cl)cc1 | 111% (inactive) | – |
| O=C(Oc1cccc(/C=N/Nc2nc(N3CCOCC3)nc(N3CCOCC3)n2)c1)c1ccco1 | -35.2% (inactive) | – |
| CCOc1ccc(CN2CCNC(=O)C2CC(=O)NCCc2nc(C)c3c(n2)CCC3)cc1 (configuration not stated) | -54% (inactive) | – |
| Cc1ccc(NC(=O)C(=O)NCC2(c3ccccc3)CCCC2)cc1C | -33.4% (inactive) | – |
| O=C(CSc1nnc(NC(=O)c2ccc3c(c2)OCO3)s1)NCc1ccco1 | – | 17.8 µM (active) |
| FC(F)(F)c1ccccc1N1CC1c1ccncc1 (configuration not stated) | -32% (inactive) | – |
| Cc1ccc(-c2cc(-c3ccc(F)cc3)nc(N)c2C#N)o1 | -34.5% (inactive) | – |
| COC(=O)c1[nH]c2cc(OC)ccc2c1NC(=O)CN1CCN(c2cccc(C)c2)C(C)C1 (configuration not stated) | -40.9% (inactive) | – |
| Cn1c(=O)c2c(SCC(=O)N3CCN(c4ccccc4)CC3)nc(C3CC3)nc2n(C)c1=O | -43.8% (inactive) | – |
| O=C(Nc1ccc2ccccc2c1)c1ccccc1O | – | 14.1 µM (active) |
| O=C(c1ccc(F)cc1)N1CCC(c2nc(-c3ccc(S(=O)(=O)N4CCCC4)cc3)no2)CC1 | -35.1% (inactive) | – |
| Cc1cc(OCCCCN2C(=O)NC(C)(C)C2=O)cc(C)c1Cl | -34.5% (inactive) | – |
| CCc1cccc(C)c1NC(=O)c1cc2ccccc2o1 | -43% (inactive) | – |
| COc1ccccc1N1CCN(c2nc(CNC(=O)c3sc(C)nc3C)nc3ccccc23)CC1 | -13.5% (inactive) | – |
| c1csc(Cn2nnnc2CN2CCN(c3nc4ccccc4s3)CC2)c1 | – | 17.8 µM (active) |
| N#Cc1cc2c(nc1SCC(=O)Nc1ccc(OC(F)(F)F)cc1)C1CCN2CC1 | – | 15.8 µM (active) |
| CCCNNC(=O)C(O)(c1ccccc1)c1ccccc1 | -31.8% (inactive) | – |
| C[C@H](CO)N1C[C@H](C)[C@@H](CN(C)C(=O)NC2CCCCC2)Oc2c(NS(=O)(=O)c3cccs3)cccc2C1=O | 104% (inactive) | – |
| Cc1nc2c(-c3ccc(F)cc3)c(C)nn2c(C)c1CCC(=O)Nc1ccccc1 | -40.1% (inactive) | – |
| CC(C)Oc1ccc(C(=O)Nc2nc3c(s2)CC(C(C)(C)C)CC3)cc1 (configuration not stated) | -30.1% (inactive) | – |
| COc1cc(/C=N/NC(N)=S)cc(Br)c1OCc1ccccc1F | -30.1% (inactive) | – |
| Cc1nc(-c2cccc(NC(=O)c3ccc(Cl)c(S(=O)(=O)N4CCCC4)c3)c2)cs1 | -32.5% (inactive) | – |
| CN1CCN(c2ccc(NC(=O)c3ccc4ccccc4c3)cc2)CC1 | – | 22.4 µM (active) |

| SMILES | activity, negative = inhibition | Potency |
| --- | --- | --- |
| Cc1ccc(NC(=O)CN2C(=O)NC3(CCCCC3C)C2=O)cc1S(=O)(=O)N1CCCCC1 (configuration not stated) | -32.2% (inactive) | – |
| Cc1ccccc1CN1CCc2nc(N3CCN(c4ccccn4)CC3)ncc2C1 | – | 15.8 µM (active) |
| O=C(C1COc2ccccc2O1)N1CCN(S(=O)(=O)c2ccccc2)CC1 (configuration not stated) | -32.6% (inactive) | – |
| CCc1nc(SCc2cccnc2)c2c(=O)n(C)c(=O)n(C)c2n1 | -35.2% (inactive) | – |
| CCN(CC)c1ccc2cc(C(=O)NNC(=O)c3ccc(S(=O)(=O)N4CCCCC4)cc3)c(=O)oc2c1 | -31% (inactive) | – |
| O=C(NCCN1CCC(n2c(=O)[nH]c3ccccc32)CC1)c1ccc(Cl)cc1 | -37.5% (inactive) | – |
| O=C(NNC(=O)c1ccc2c(=O)n3c(nc2c1)CCC3)c1cccc(Cl)c1 | -31.4% (inactive) | – |
| CCN1C(=O)[C@H]2[C@@H](c3ccc(-c4ccc(Cl)c(Cl)c4)c(OC)c3)N[C@@](C)(C(=O)OC)[C@H]2C1=O | -42.9% (inactive) | – |
| COc1cc(NS(=O)(=O)c2ccc(C)cc2C)cc(OC)c1OC | – | 20 µM (active) |
| Cc1ccc(-c2nnc(-c3ccccc3)c(N3CCOCC3)n2)cc1 | -32.6% (inactive) | – |
| CC(C(=O)Nc1cccc(C#N)c1)n1nc(-c2ccccc2)c2c(c1=O)CCCC2 (configuration not stated) | -30.7% (inactive) | – |
| O=C(CSc1nc2ccccc2[nH]1)c1ccc(Cl)s1 | 38.3% (inactive) | – |
| O=C(NC(c1ccccc1)c1ccccc1)c1ccc(S(=O)(=O)C(F)F)cc1 | -31.9% (inactive) | – |
| COc1cccc(N2CCN(C(=O)c3ccc4c(Cl)c5c(nc4c3)CCCC5)CC2)c1 | -40.7% (inactive) | – |
| Cc1nc(NC(=O)c2cc3ccccc3o2)sc1C | – | 17.8 µM (active) |
| CC(C)Oc1ccc(CNC(=O)c2cccc(NC(=O)N3CCSc4ncccc43)c2)cc1 | – | 20 µM (active) |
| COc1ccc(CC(=O)N(Cc2ccccc2)c2ccc(C)cc2)cc1OC | -32.2% (inactive) | – |
| Cc1cc(C(=O)CSc2nc3ccccc3[nH]2)c(C)n1Cc1ccco1 | – | 11.2 µM (active) |
| COc1ccc(C)cc1NC(=O)C1CCN(S(=O)(=O)c2ccccc2)CC1 | -30.9% (inactive) | – |
| COc1ccc(NC(=O)Nc2c(O)ccc3ccccc23)cc1 | 132% (inactive) | – |
| CCOC(=O)c1sc2nc(CC(=O)OC)nc(N3CCN(c4ccc(OC)cc4)CC3)c2c1C | -48.5% (inactive) | – |
| CCOc1cc(/C=C2\C(=O)N(c3ccc(C(N)=O)cc3)N=C2C)ccc1OC(=O)c1cccs1 | -38% (inactive) | – |
